# Laboratory results as given in the supplement of paper PMC13380429.
# Values without a mark were called inactive.
# System: Vero E6 infected with SARS-CoV-2
# Test: inhibition of SARS-CoV-2 cytopathic effect; higher = more antiviral protection, active = above 15
# Settings: 48 h
Structure (SMILES),inhibition of SARS-CoV-2 cytopathic effect (1 nM) [%],inhibition of SARS-CoV-2 cytopathic effect (8.33 nM) [%],inhibition of SARS-CoV-2 cytopathic effect (100 nM) [%],inhibition of SARS-CoV-2 cytopathic effect (833.33 nM) [%],inhibition of SARS-CoV-2 cytopathic effect (10000 nM)
Oc1nc(-c2ccc(C(F)(F)F)cc2)nc2c1CSCC2,4.88,2.98,3.97,2.58,0.15%
O=C(c1ccc(OCCN2CCCCC2)cc1)c1c(-c2ccc(O)cc2)sc2cc(O)ccc12 [raloxifene],3.31,1.2,2.79,4.77,24.4% (active)
O=C(/C=C/c1ccc(O)c(O)c1)O[C@@H]1C[C@](O)(C(=O)O)C[C@@H](O)[C@H]1O [chlorogenic-acid],-0.66,1.67,1.61,-0.18,-0.05%
COc1cccc([C@@H](C)NCCCc2ccccc2Cl)c1 [tecalcet],1.64,1.12,3.52,-0.64,-3.1%
COc1cc(NC(C)CCCN)c2ncccc2c1 (stereo not given) [primaquine],1.68,2.25,0.83,1.27,3.23%
N#Cc1c[nH]c2c(C(=O)N3CCN(CCc4ccc(F)cc4)CC3)cccc12 [pruvanserin],3.23,-1.53,2.62,1.31,1.69%
Oc1c(I)cc(Cl)c2cccnc12 [clioquinol],-4.79,-6.61,-4.78,-5.93,-9.21%
CCC(=O)O[C@@H](O[P@@](=O)(CCCCc1ccccc1)CC(=O)N1C[C@H](C2CCCCC2)C[C@H]1C(=O)O)C(C)C [fosinopril],-0.77,0.8,2.37,1.19,3.18%
CC(=O)[C@]1(N)Cc2c(O)c3c(c(O)c2[C@@H](O[C@H]2C[C@H](O)[C@H](O)CO2)C1)C(=O)c1ccccc1C3=O [amrubicin],2.67,-2.31,-3.18,-3.9,-0.58%
Nc1cccc(-c2cc3c(Oc4cccc(O)c4)ncnc3[nH]2)c1,4.09,0.18,-2.41,-3.87,-11.4%
CC/C=C(\C(=O)N[C@@H]1C(=O)N2C(C(=O)OCOC(=O)C(C)(C)C)=C(COC(N)=O)CS[C@H]12)c1csc(N)n1 [cefcapene-pivoxil],-0.85,-2.87,-0.76,1.69,-0.26%
CCCCCCCCCCCCC[N+](C)(C)Cc1ccccc1 [benzalkonium],-0.66,0.17,-0.42,1.78,-8.08%
CNC(=O)[C@H]1O[C@@H](n2cnc3c(NCc4cccc(I)c4)ncnc32)[C@H](O)[C@@H]1O,0.17,0.13,-0.04,0.25,-2.76%
CN(C)C(=O)n1nnnc1Cc1ccc(-c2ccccc2)cc1,-1.07,2.48,0.66,2.07,1.15%
CC[C@]1(O)C[C@H]2CN(CCc3c([nH]c4ccccc34)[C@@](C(=O)OC)(c3cc4c(cc3OC)N(C=O)[C@H]3[C@@](O)(C(=O)OC)[C@H](OC(C)=O)[C@]5(CC)C=CCN6CC[C@]43[C@@H]65)C2)C1 [Vincristine (sulfate)],-1.47,-1.12,0.94,0.14,-0.29%
CCC(C)(Oc1ccc(C2(c3ccc(OC(C)(CC)C(=O)O)cc3)CCCCC2)cc1)C(=O)O (stereo not given) [clinofibrate],-0.17,-1.53,-1.92,-1.83,0.41%
C[C@H]1O[C@@H](Oc2c(-c3cc(O)c(O)c(O)c3)oc3cc(O)cc(O)c3c2=O)[C@@H](O)[C@@H](O)[C@@H]1O [myricitrin],0.43,-0.53,0.85,-1.02,-1.34%
